# The campaign covered roughly 69,000 compounds. About 8,600 (12%) showed an effect of 50% or more. Only a selection was taken, and strong results are over-represented in it overall.
# System: Plasmodium berghei
# Assay: Screen against P. berghei liver stage (PbLuc), transformed with Luciferase, at 10uM
# Assay type: functional, HepG2
# Settings: tested at 10 uM
row,Structure (SMILES),INHIBITION [%]
1,CNC(=O)CN1CCCC12CCN(C(=O)c1cccc(F)c1)CC2,14.9
2,Cc1oc2c(c1C(=O)N1CC[C@H](O)[C@]3(CCCO3)C1)CCCC2,3.75
3,c1cnc(-c2nc(CN3CCCN(Cc4cccs4)CC3)cs2)nc1,39.75
4,Fc1ccc(CN2C[C@@H]3OCCN(CCN4CCCC4)[C@@H]3C2)cc1,11.3
5,CCS(=O)(=O)N1CC[C@H]2CO[C@H](CN(C)C)[C@H]2C1,19.4
6,O=C(N1CCCC(n2cncn2)C1)C1(c2cccc(F)c2)CC1 (stereo unspecified),23.7
7,COCCN(Cc1ccccn1)C(=O)CC1OCCc2ccccc21 (stereo unspecified),10.9
8,COc1ccc(OC)c(CNCc2ccnc(N3CCOCC3)c2)c1,-2.53
9,CN(Cc1ccc2c(c1)OCO2)Cc1nc(Cc2ccccc2)no1,9.56
10,O=C(NCc1cccnc1)C1=NOC2(CCN(C(=O)N3CCCC3)C2)C1 (stereo unspecified),-50.9
11,Cc1cc(C(=O)Nc2nc3c(s2)CN(S(=O)(=O)C2CC2)CC3)c(C)o1,-59.6
12,COCC(=O)N1CCCC2(CCN(c3ccsc3)C2=O)C1 (stereo unspecified),37
13,Cc1cccc(-n2ncc3c2CCCC3NCC(C)(C)CO)c1C (stereo unspecified),58.5
14,Cn1cc(CN2CCCC(c3nc(O)cc(-c4cccs4)n3)C2)cn1 (stereo unspecified),-15.1
15,CCSCCC(C)N(C)C(=O)c1cc(C)no1 (stereo unspecified),55.2
16,O=C(Cc1ccccc1C(F)(F)F)N1CCC2(CC1)OCCCC2O (stereo unspecified),13.2
17,Cc1nc(CN2CCN(C(=O)CCC(=O)c3ccccc3)CC2)no1,-36.4
18,COc1nccnc1-c1cc(NC2CCCC2)nc2[nH]ccc12,60
19,O=C1O[C@@H]2CN(c3cnccn3)C[C@@H]2N1CCCc1ccc(F)cc1,9.4

row,Structure (SMILES),INHIBITION [%]
1,Cc1cc(C)c2c(N3CCC(C(=O)N4CCOCC4)CC3)ncnc2n1,30.9
2,Cc1ccc(S(=O)(=O)N2CCC(N3CCCCC3)CC2)cc1C,45.4
3,CCCc1cc(C(=O)N(Cc2cccnc2)C2CCCCC2)[nH]n1,-9.87
4,CS(=O)(=O)NCc1nnc2n1CCN(Cc1nccs1)C2,18.3
5,O=C1CCCN1Cc1nnc(SCc2ccc3c(c2)CCC3)o1,13.2
6,CCOc1ccc(Cl)c(C(=O)N2CCCC(c3ccn[nH]3)C2)n1 (stereo unspecified),-10.1
7,CN(Cc1ccc(-n2cccn2)cc1)C[C@@H]1CCCN2CCCC[C@H]12,70
8,CC(O)(CN1CCN(CCO)CC1)c1cccc(C(F)(F)F)c1 (stereo unspecified),-14
9,CCc1ccccc1OCCN(C)C(=O)CCN1CCCO1,42.4
10,CCOc1ncnc2c1CCN(C(=O)c1cnccn1)CC2,-103
11,CCn1nc(C)c(C(C)Nc2cc(C3CCNCC3)nc(C)n2)c1C (stereo unspecified),-46.8
12,Cc1cccc2c1cnn2CCCNC(=O)c1ccnn1C,35
13,CCn1cc2c(n1)CN(CC1CC1)CC2COCC1CC1 (stereo unspecified),19.3
14,CN(C)CCN1C(=O)CCC12CCN(C(=O)c1cccnc1)CC2,13.2
15,CN(C)C[C@]12COC[C@H]1CN(C(=O)CCc1ccccc1)C2,6.66
16,CCc1noc(CN(C)Cc2ccc(N3CCCCC3)cc2)n1,61.8
17,Cn1cccc1C(=O)N1CC[C@@H]2[C@@H]1CC(=O)N2CCN1CCOCC1,1.9
18,COCC(=O)N1CCC(C)(c2cc(O)[nH]n2)CC1,23.9
19,CN(CC1(O)CCCN(c2ccccn2)C1)C(=O)CC1CCOCC1 (stereo unspecified),-51.4

row,Structure (SMILES),INHIBITION [%]
1,Cc1[nH]ncc1C(=O)NCC1CCC2(CC1)OCCO2,32
2,O=C(Cc1cccs1)N1C[C@@H]2COC[C@]2(COCc2cccnc2)C1,43.9
3,Cc1cccc(CO[C@@H]2CC[C@H]3[C@H]2OCCN3Cc2ccoc2)n1,67.5
4,CCOCCCC(=O)NCC(c1ccccc1)N1CCc2sccc2C1 (stereo unspecified),27.6
5,Cc1ccc(S(=O)(=O)N2C[C@H](C3CC3)[C@@H](N)C2)cc1F,22.5
6,CC(C)N1CCC(Cc2cncc(-c3ccccc3C(=O)O)n2)CC1,38.7
7,CCn1cc(S(=O)(=O)NC(CO)Cc2c[nH]c3ccccc23)cn1 (stereo unspecified),19.3
8,COc1ccc(-c2nc(CN3CCN(CCO)CC3)co2)cc1,59.7
9,Cc1oncc1C(=O)NCc1cc(=O)n2c(n1)CN(CC(C)C)CCC2,38.3
10,CC(=O)c1ccc(S(=O)(=O)NCc2cccnc2N(C)C)cc1,66.7
11,CC(C)N(C)S(=O)(=O)NCc1cccnc1N(C)C,55
12,Cc1nn(C)cc1S(=O)(=O)N[C@@H]1CCC[C@@H](n2ccnc2)[C@@H]1O,7.19
13,COc1cc(N2CCC(c3nccn3Cc3ccccc3)CC2)ncn1,11.7
14,CN(C)C(=O)N1CCC[C@]2(C(=O)N(C)C)CN(c3ccccn3)C[C@@H]2C1,-2.35
15,CN(C)CC1(O)CCN(C(=O)c2ccc(-n3cccn3)cc2Cl)C1 (stereo unspecified),36.6
16,Cc1cnn(CC(C)NCc2ccc(OCc3nccn3C)cc2)c1 (stereo unspecified),-34
17,O=C(CN1CCC(c2ccnn2CCO)CC1)NCc1ccco1,58.5
18,Cc1cc(C(=O)NCc2ccnc(N3CCN(C)CC3)c2)sc1C,36.45
